# From PubChem BioAssay
# Most compounds without a hit are left out; they make up all but 22% or so of the library.
# LmPK inh: LmPK (Leishmania mexicana) enzyme inhibition; purified LmPK, Kinase-Glo ATP luminescence, 1 h; Potency, µM (top dose mostly 57.5 µM), for inactives: top-dose activity change, negative = inhibition, usual class: inhibitors; actives 0.37% (n = 290,000); note: potency is the fitted concentration of half-maximal effect; % is set by controls: 0 for no effect and ±100 for the full control effect
# Target sequence (Q27686 whole entry, looked up): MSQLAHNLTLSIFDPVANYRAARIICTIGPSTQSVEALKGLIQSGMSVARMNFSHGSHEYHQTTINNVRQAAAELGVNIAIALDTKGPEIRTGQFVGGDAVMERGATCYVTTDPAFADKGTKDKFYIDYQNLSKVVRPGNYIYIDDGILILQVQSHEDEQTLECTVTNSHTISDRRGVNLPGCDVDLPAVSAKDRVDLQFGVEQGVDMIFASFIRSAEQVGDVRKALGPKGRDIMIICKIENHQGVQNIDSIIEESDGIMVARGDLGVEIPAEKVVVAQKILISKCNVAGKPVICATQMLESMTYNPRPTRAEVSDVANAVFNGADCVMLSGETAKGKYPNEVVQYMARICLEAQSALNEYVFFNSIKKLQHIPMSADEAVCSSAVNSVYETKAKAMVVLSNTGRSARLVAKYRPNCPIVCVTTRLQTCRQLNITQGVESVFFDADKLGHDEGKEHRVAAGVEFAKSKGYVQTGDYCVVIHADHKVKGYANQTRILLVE
#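 Purified LmPK (0.1 nM) with 0.5 mM PEP and 0.1 mM ADP in imidazole buffer pH 7.2 with MgCl2/KCl, 1 h at room temperature. ATP formed was read by luciferase luminescence and normalized to no-enzyme and uninhibited controls.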
# Shiga inhibitor: inhibitors of Shiga toxin in Vero cells; Vero cells, Shiga toxin protein synthesis inhibition reporter; actives 9.2% (n = 290,000); AID 2315; inhibition, % at 38.7 µM; in the data active = inhibition mostly above about 28%, no sharp cut-off; inactive = mostly below about 43%; note: 0% is about no effect
# Pf growth 48h: P. falciparum growth inhibition at 48 hours (one generation). actives 5.9% (n = 310,000). Potency, µM (top dose mostly 28.7 µM), without a hit: at the top dose activity change, negative = inhibition, most hits filed as inhibitors. P. falciparum luciferase growth in erythrocytes, 48 h. AID 504832; note: potency is the fitted concentration of half-maximal effect; % is set by controls: 0 for no effect and ±100 for the full control effect
#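 Firefly luciferase activity from engineered P. falciparum reports growth; inhibitors lower the luminescent signal. Cultures contained 2% hematocrit erythrocytes at 0.1% final parasitemia.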
# Pf growth 96h: inhibits malaria parasite growth, 96 h; actives 6.9% (n = 320,000); Potency, µM (titrated, usually from 28.7 µM), for inactives: top-dose activity change, negative = inhibition, actives largely listed as inhibitors; P. falciparum luciferase reporter growth, 96 h; AID 504834; note: potency is the fitted concentration of half-maximal effect; % is set by controls: 0 for no effect and ±100 for the full control effect
#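 Plates of compound plus infected erythrocytes (2% hematocrit, 0.05% parasitemia final) incubate 96 hours, 37 C, 5% CO2. Detection reagent added; reduced luminescence from the parasites' luciferase reporter flags inhibition.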
# Cycloheximide cs: counter-screen hit for Shiga toxin inhibitors, cycloheximide; actives 12% (n = 300,000); AID 2314; cell reporter, cycloheximide protein synthesis inhibition counterscreen; max response, %; in the data active = max response mostly above about 13%, no sharp cut-off; inactive = mostly below about 14%; note: read at 38.3 µM for the half of the compounds with a filed dose; 0% is about no effect
# * = called active by the depositor; ? = inconclusive; / = no result given; [ ] = dose if it differs, or a comment. Unless noted, calls come from the whole dose curve; as a rule, active = well fitted inhibition curve with a large enough effect; inconclusive = small, poorly fitted or top-dose-only effect, or another doubt; inactive = no such curve, though single readings can be large or run the other way.
SMILES,LmPK inh,Shiga inhibitor,Pf growth 48h,Pf growth 96h,Cycloheximide cs
Cc1cc(C)n2nc(SCc3ccccc3F)nc2n1,3.7%,15.6,-0.6%[0.00184 µM],38.4%,-0.9
c1ccc(N2CCN(c3nc4ccccc4n4cnnc34)CC2)cc1,2.4%,-17.5,/,4.15µM*,-9.6
COc1ccc(C(CNC(=O)c2ccc(-c3ccccc3Cl)o2)N2CCOCC2)cc1 (centres undefined),/,/,14.7µM*,?,/
CC(=O)c1c(C)[nH]c(C(=O)OCc2ccc(Br)cc2)c1C,-1.4%,69.1*,33.5%,46.3%,44.5*
Cc1ccccc1NC(=O)C(=O)NNC(=O)COc1ccc2ccccc2c1,0.2%,-2.1,37.9%,?,-1.7
O=C(CSc1ccccc1)Nc1ccccc1C(=O)O,-17.2%,87.5*,20.4%,1.6%,27.1*
CN1CCN(C(=O)CSc2nc(-c3cccs3)cc(-c3cccs3)c2C#N)CC1,1.4%,-5.8,?,2.08µM*,-1.5
Cc1cc2nc(-c3cccc(NC(=O)c4ccc(Br)o4)c3C)oc2cc1C,-4.6%,30.1,-31.9%,24.1%,24.1*
CCOC(=O)C1(Cc2ccc(OC)cc2)CCN(C(=O)c2sc(C)nc2C)CC1,-0.5%,18.2,-8.5%,8.7%,-0.7
CCOc1ccc(S(=O)(=O)Nc2cccc(C(=O)NCC(c3ccccc3)N(C)C)c2)cc1 (centres undefined),/,/,19.8%,?,/
O=C(NCCCN1CCN(CCCNC(=O)c2ccc3c(c2)OCO3)CC1)c1ccc2c(c1)OCO2,1.6%,-11.7,-9.2%,/,-1.1
COc1ccc(S(=O)(=O)N2CCCCC2)cc1NC(=O)Cc1ccsc1,/,/,?,13.1µM*,/
COc1cc(COCC(O)CN2C(C)CCCC2C)cc(OC)c1OC (centres undefined),0.6%,17.9,0.5%,17.2%,-2.3
COc1cc2c(cc1OC)C1=C(C#N)COCN1CC2,1.7%,-11.6,?,3.7µM*,-2.7
CCOc1ccccc1NC(=O)/C=C/C(N)=O,-7.6%,12.3,/,23.9%,11.7
COc1cc(C(=O)NCCCc2ccccc2)cc(OC)c1OC,2.3%,/,-29.9%,-27.5%,-0.4
CC1CCN(CCCNC(=O)c2ccc3c(Cl)c4c(nc3c2)CCCC4)CC1,4.0%,-6.8,13.1µM*,?,-0.8
Cc1nc2ccccc2n1-c1ccccc1,-6.7%,-0.8,-0.7%,-15.6%,-2.2
O=C(NC1CC1)c1ccc2c(c1)S(=O)(=O)c1cc(Cl)ccc1C2=O,/,/,-2.3%,42.5%,/
O=C(Cc1ccccc1[N+](=O)[O-])OCc1cccc([N+](=O)[O-])c1,-2.2%,91.7*,-2.2%,8.6%,31.5*
O=C(Nc1nccs1)c1ccc(N2C(=O)[C@@H]3[C@H](C2=O)[C@H]2C=C[C@@H]3C2)cc1,1.4%,54.4*,?,?,26.1*
COc1ccc(C(CNC(=O)c2ccc(C)c(S(=O)(=O)Nc3ccccc3OC)c2)N2CCCC2)cc1 (centres undefined),-6.8%,11.8,4.15µM*,?,3.3
CC(C)Oc1ccc(/C(O)=C2/C(=O)C(=O)N(CCN(C)C)C2c2ccco2)cc1 (centres undefined),-3.5%,134.1*,79.8%,/,39.0*
CCC(C)(C(=O)NC1CCCCC1)N(Cc1cccs1)C(=O)c1ccc(=O)[nH]c1 (centres undefined),0.0%,-9.9,20.0%,39.3%,-1.7
Nc1nnc(SCC(=O)NC2CCCCC2)n1-c1ccccc1,3.5%,-6.7,13.9%,8.28µM*,8.2
SMILES,LmPK inh,Shiga inhibitor,Pf growth 48h,Pf growth 96h,Cycloheximide cs
O=C(Nc1ccccc1Cl)OCc1cncs1,-2.6%,22.5,23.5%,52.5%,17.4*
Cc1nc2scc(C)n2c(=O)c1S(=O)(=O)N1CCN(c2cccc(C(F)(F)F)c2)CC1,7.9%,0.6,?,?,-2.5
COc1ccccc1CC(=O)NCc1ccc2c(c1)OCO2,1.8%,29.2*,14.3%,/,15.6*
CCOc1ccc(CCNC(=O)C2CCC(=O)N2CCc2ccccc2)cc1OCC (centres undefined),5.8%,-23.9,/,13.1µM*,-4.7
Cn1c(SCC(=O)NCCc2ccccc2)nnc1C1CCCCC1,1.0%,-9.7,1.0%,43.6%,-7.7
Cc1ccc(NC(=O)CCC(=O)c2cccs2)c(O)c1,-1.2%,74.3*,61.4%,90.3%,65.7*
CCn1c(SCC(=O)NC2CCCC2)nnc1-c1cccnc1,-3.6%,-3.7,10.9%,10.4%,1.6
O=C(COc1ncnc2sccc12)NC1CCCCC1,/,/,16.0%,27.1%,/
O=C(CSc1ncn[nH]1)Nc1ccccc1C(=O)O,4.9%,-13.7,9.5%,2.94µM*,-3.2
COc1ccccc1C(=O)NC(=O)COC(=O)c1cccc(NC(C)=O)c1,0.3%,9.6,6.2%,14.7%,27.9*
CC(C)C[C@@]12C(=O)N(c3cccc(F)c3)C(=O)N1[C@H](c1ccc(Cl)cc1)[C@@H]1C(=O)N(C3CCCCC3)C(=O)[C@@H]12,/,/,2.94µM*,4.65µM*,/
COCCn1c(SCC(=O)NN2C(=O)NC(C)(c3ccccc3)C2=O)nnc1-c1ccncc1 (centres undefined),/,/,-20.4%,0.0%,/
CN(C(=O)Cn1c(=O)oc2ccccc21)C1CCCCC1,/,/,4.8%,-0.4%,/
CC(=O)Nc1cccc(C(=O)OCC(=O)Nc2c(C)nn(-c3ccccc3)c2C)c1,/,/,0.4%,15.8%,/
CC(C)CCNC(=O)NC(=O)CSc1ncccn1,0.5%,5.2,0.1%,30.0%,7.1
CCOC(=O)c1cc2c(cn1)[nH]c1ccccc12,-2.4%,59.1*,30.3%,?,27.5*
CCc1c(C)c(C#N)c2nc3ccccc3n2c1NCC1CCCO1 (centres undefined),0.2%,-5.0,1.65µM*,/,-5.9
COc1ccc(CCNC(=O)C(C)c2ccc([N+](=O)[O-])cc2)cc1 (centres undefined),0.7%,-9.5,-10.3%,8.28µM*,-2.3
COc1ccc(CCN2Cc3c(N)cccc3C2=O)cc1OC,-1.0%,11.7,/,-18.0%,-1.8
CC(NC(=O)CN1c2cccc3cccc(c23)S1(=O)=O)c1ccc(S(N)(=O)=O)cc1 (centres undefined),/,/,-4.4%,-9.7%,/
O=C(Nc1ccc(F)cc1F)c1ccc2ncsc2c1,-2.5%,97.2*,130.0%,99.1%,62.9*
O=C(CCC(=O)c1cccs1)NCc1cccc(Cl)c1,/,/,8.9%,21.5%,/
COc1ccc(NC(=O)c2cc3c(=O)n4ccccc4nc3n2C)c(OC)c1,-1.0%,37.4,26.2%,?,15.2
COc1ccc(NC(C)=O)cc1S(=O)(=O)Nc1ccc(OCc2ccccc2)cc1,-2.7%,5.5,-7.1%,14.6%,15.5
FC(F)(F)c1cnc(NNC(=S)Nc2ccc(Cl)cc2)c(Cl)c1,-1.1%,-3.5,?,7.38µM*,13.3
COc1ccc2cc3cc(C(=O)NCCN4CCN(Cc5ccccc5)CC4)oc3nc2c1,2.0%,-10.1,?,11.3%,-4.0
Cc1ccc(S(=O)(=O)NC(=O)NCCCCNC(=O)NS(=O)(=O)c2ccc(C)cc2)cc1,-0.9%,-10.5,/,12.9%,-3.5
